Data published in PubChem BioAssay.
Calls of active or inactive are those of the source.

Key:
[1] = binders of probe aFSTL3 on microarray, primary screen, stem cell growth factor project, biochemical, small-molecule microarray, fluorescence 635/667 (AID 1064); details: higher = more signal;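 further: measures binding of the biotinylated anti-FSTL3 antibody to printed compounds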
[2] = binders from COS7 lysate, DM2A8 probe, primary screen, torsin A project, cell lysate, small-molecule microarray, fluorescence 635/667 (AID 1065); details: higher = more signal, COS7 lysate expressing mutant human TOR1A
[3] = binders of probe aFGF2 on microarray, primary screen, stem cell growth factor project, biochemical, small-molecule microarray, fluorescence 635/667 (AID 1067); details: higher = more signal;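 further: measures binding of biotinylated aFGF2 protein to printed compounds on slides; z-score merges feature fluorescence and signal-to-noise across triplicate slides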
[4] = binders of probe aFGF10 on microarray, primary screen, stem cell growth factor project, biochemical, small-molecule microarray, fluorescence 635/667 (AID 1071); details: higher = more signal;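 further: score merges 667 nm spot intensity and signal to noise from triplicate slides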
[5] = molecular target: Neurogenic locus notch homolog protein 2 (Homo sapiens) (UniProt Q04721); assay: Notch2 binders on small-molecule microarrays, primary screen, biochemical, small-molecule microarray, 635 nm fluorescence, stem cell growth factors (AID 1073); details: Notch2 binding, higher = more signal
[6] = molecular target: Pro-neuregulin-1, membrane-bound isoform (Homo sapiens) (UniProt Q02297); assay: NRG1 binders on small-molecule microarrays, primary screen, psychiatric disease protein project, biochemical, small-molecule microarray, fluorescence 635/667 (AID 1075); details: NRG1 binding, 635 nm fluorescence, higher = more signal;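 further: score combines 667 nm spot fluorescence with signal to noise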
[7] = tested on: Neuregulin-1 EGF-like domain; assay: binders of neuregulin-1 EGF-like domain, primary screen, biochemical, small-molecule microarray, 635 nm fluorescence (AID 1081); details: small-molecule microarray binding, higher = more signal;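 further: binding of the protein to compounds printed on small-molecule microarray slides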
[8] = FRG1 promoter luciferase signal modulators, primary screen, FRG1 inhibition for FSHD, cell-based, C2C12 myotubes, firefly/Renilla luciferase, luminescence (AID 1084); details: higher = more signal, called active from +8 up or from −8 down
[9] = binders of probe aFST on microarray, primary screen, stem cell growth factor project, biochemical, small-molecule microarray, fluorescence 635/667 (AID 1086); details: higher = more signal;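 further: score merges 667 nm fluorescence with signal-to-noise of each printed compound spot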
[10] = binders of probe aHhip on microarray, primary screen, stem cell growth factor project, biochemical, small-molecule microarray, fluorescence 635/667 (AID 1087); details: higher = more signal;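 further: score merges spot fluorescence at 667nm with spot signal to noise ratio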
[11] = tested on: PRMT1 (protein arginine N-methyltransferase 1); assay: PRMT1 binders on small-molecule microarrays, primary screen, biochemical, small-molecule microarray, 635 nm fluorescence (AID 1088); details: small-molecule microarray binding, higher = more signal;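 further: binding of Prmt1 protein to compounds spotted on small-molecule microarray slides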
[12] = yeast growth modulation, basal conditions, primary screen, YJM789 clinical isolate, OD600, 24 h (AID 1089);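 further: growth of clinical yeast isolate S. cerevisiae YJM 789 seeded 1000 cells per well; test concentration not given here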; details: S. cerevisiae YJM789 growth, higher = more signal, called active from +8 up or from −8 down
[13] = fission yeast growth modulation, primary screen, strain 972, OD600, 24 h, no modulator (AID 1090);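 further: basal condition with compound alone and no growth modifier present; test concentration not given here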; details: S. pombe 972 growth, higher = more signal, called active from +8 up or from −8 down
[14] = S. cerevisiae growth modulation with rapamycin, primary screen, strain BY4716, OD600, 96 h (AID 1091); details: higher = more signal, called active from +8 up or from −8 down; further: test concentration not given here
[15] = molecular target: Torsin-1A-interacting protein 2 (Homo sapiens) (UniProt Q8NFQ8); assay: LULL1 binders on small-molecule microarray, primary screen, cell lysate, human LULL1 lysate, 635/667 nm fluorescence (AID 1092); details: hLULL1 lysate binding, 635 nm fluorescence, higher = more signal;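 further: probe is lysate of COS7 cells overexpressing human LULL1; score merges per-feature 667 nm fluorescence with signal-to-noise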
[16] = E. coli growth modulation, two-sided OD650, primary screen, E. coli filamentation project, strain DRC41, 24 h (AID 1093); details: OD650, 24 h, higher = more signal, called active from +8 up or from −8 down;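 further: MC1000 strain lacking acrAB efflux and sulA so SOS filamentation is blocked; test concentration not given here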
[17] = small-molecule microarray binders of probe aLefty2, primary screen, biochemical, biotinylated probe, 635/667 nm fluorescence (AID 1094); details: higher = more signal;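 further: score merges spot fluorescence near 667 nm with spot signal-to-noise ratio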
[18] = tested on: Noggin (protein binding on small-molecule microarray); assay: Noggin binders on small-molecule microarray, primary screen, biochemical, 635/667 nm fluorescence (AID 1095); details: 635 nm fluorescence, higher = more signal;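 further: score merges 667 nm feature fluorescence with signal to noise over triplicate slides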
[19] = molecular target: Neurogenic locus notch homolog protein 3 (Homo sapiens) (UniProt Q9UM47); assay: NOTCH3 binders on small-molecule microarray, primary screen, biochemical, 635/667 nm fluorescence (AID 1096); details: NOTCH3 binding, 635 nm fluorescence, higher = more signal
[20] = small-molecule microarray binders of probe aEGFR, primary screen, biochemical, biotinylated probe, 635/667 nm fluorescence (AID 1097); details: higher = more signal;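 further: probe is a biotinylated anti-EGFR antibody binding compounds printed on slides; score combines fluorescence near 667 nm and signal to noise of each spot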

Sequence of Neurogenic locus notch homolog protein 2 (Homo sapiens) (Q04721 whole entry, looked up, canonical isoform): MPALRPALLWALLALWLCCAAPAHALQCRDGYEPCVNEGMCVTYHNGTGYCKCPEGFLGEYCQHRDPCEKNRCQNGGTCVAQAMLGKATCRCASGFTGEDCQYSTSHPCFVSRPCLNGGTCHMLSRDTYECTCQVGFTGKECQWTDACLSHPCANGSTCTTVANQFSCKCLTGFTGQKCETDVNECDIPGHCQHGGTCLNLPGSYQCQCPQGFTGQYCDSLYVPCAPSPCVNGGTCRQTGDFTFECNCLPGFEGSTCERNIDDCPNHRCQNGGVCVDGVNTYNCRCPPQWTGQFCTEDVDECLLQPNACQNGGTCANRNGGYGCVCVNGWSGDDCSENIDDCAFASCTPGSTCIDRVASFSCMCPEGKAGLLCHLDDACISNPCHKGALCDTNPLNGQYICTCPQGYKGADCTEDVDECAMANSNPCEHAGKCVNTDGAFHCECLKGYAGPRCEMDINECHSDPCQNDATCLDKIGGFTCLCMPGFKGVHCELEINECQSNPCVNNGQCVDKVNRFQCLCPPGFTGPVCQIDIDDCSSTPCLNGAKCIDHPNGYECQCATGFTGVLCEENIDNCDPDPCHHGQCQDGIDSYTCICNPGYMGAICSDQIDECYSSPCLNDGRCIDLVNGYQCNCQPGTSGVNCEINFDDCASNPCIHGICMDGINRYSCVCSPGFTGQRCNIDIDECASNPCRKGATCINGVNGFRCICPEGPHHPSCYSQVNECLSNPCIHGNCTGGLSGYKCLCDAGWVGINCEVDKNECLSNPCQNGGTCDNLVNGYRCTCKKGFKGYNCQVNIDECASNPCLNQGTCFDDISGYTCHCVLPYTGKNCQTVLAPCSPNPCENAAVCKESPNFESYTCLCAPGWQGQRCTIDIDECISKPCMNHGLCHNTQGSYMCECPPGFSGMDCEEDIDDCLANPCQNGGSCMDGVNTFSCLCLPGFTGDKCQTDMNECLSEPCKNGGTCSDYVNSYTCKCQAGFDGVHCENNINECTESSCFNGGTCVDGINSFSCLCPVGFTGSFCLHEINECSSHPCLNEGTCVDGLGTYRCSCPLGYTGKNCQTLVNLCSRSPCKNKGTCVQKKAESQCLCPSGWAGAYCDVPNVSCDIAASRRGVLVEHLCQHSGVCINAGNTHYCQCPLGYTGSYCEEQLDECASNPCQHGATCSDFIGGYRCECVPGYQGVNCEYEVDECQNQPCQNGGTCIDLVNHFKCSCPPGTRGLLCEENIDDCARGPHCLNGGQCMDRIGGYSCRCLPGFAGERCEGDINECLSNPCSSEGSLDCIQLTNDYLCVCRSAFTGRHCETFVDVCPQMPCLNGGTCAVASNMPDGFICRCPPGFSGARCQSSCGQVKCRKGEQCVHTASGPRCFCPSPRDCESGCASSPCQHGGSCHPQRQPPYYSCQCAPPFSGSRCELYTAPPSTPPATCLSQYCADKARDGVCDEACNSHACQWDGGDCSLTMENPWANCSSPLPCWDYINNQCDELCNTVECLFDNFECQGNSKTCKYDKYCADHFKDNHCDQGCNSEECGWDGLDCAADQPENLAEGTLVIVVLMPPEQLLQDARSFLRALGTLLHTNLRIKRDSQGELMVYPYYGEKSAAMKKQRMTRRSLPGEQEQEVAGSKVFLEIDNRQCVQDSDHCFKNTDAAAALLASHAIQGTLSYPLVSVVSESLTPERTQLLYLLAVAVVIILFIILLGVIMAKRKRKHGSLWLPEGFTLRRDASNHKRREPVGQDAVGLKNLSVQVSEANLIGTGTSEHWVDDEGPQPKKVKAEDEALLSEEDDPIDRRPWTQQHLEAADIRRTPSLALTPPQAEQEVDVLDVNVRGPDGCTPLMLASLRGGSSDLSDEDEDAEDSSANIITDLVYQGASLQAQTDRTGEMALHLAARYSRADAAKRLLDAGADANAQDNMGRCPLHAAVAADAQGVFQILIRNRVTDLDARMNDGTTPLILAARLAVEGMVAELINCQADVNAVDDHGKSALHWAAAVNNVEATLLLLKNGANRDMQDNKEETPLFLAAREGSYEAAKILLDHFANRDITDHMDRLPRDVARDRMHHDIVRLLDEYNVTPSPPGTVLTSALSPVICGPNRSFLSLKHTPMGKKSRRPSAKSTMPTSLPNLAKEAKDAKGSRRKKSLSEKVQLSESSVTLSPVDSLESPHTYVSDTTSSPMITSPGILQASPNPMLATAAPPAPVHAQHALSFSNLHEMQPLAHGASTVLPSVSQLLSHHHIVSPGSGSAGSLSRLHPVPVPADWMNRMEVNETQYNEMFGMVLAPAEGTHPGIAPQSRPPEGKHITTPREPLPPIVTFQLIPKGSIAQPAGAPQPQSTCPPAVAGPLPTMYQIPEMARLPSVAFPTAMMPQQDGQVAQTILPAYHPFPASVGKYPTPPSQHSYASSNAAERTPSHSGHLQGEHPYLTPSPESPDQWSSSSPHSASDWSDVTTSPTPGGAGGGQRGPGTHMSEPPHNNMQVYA
Sequence of Pro-neuregulin-1, membrane-bound isoform (Homo sapiens) (Q02297 whole entry, looked up, the tested form may be a part, canonical isoform): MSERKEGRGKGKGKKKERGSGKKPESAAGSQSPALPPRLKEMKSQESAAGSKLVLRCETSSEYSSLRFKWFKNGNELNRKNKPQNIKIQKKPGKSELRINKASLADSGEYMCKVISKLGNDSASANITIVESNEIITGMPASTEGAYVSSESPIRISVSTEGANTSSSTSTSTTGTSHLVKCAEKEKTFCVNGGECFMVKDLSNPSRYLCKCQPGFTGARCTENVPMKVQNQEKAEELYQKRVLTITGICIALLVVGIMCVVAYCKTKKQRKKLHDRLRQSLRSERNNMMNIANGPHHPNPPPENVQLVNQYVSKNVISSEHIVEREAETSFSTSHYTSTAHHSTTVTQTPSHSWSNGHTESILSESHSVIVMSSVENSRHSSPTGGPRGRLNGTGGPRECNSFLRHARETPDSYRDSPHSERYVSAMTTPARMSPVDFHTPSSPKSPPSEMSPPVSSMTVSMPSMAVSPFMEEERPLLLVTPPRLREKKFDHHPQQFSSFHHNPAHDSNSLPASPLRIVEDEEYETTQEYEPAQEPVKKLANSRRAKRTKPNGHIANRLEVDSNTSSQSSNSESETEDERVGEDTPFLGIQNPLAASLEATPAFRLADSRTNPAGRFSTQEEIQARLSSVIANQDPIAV
Sequence of Torsin-1A-interacting protein 2 (Homo sapiens) (Q8NFQ8 whole entry, looked up): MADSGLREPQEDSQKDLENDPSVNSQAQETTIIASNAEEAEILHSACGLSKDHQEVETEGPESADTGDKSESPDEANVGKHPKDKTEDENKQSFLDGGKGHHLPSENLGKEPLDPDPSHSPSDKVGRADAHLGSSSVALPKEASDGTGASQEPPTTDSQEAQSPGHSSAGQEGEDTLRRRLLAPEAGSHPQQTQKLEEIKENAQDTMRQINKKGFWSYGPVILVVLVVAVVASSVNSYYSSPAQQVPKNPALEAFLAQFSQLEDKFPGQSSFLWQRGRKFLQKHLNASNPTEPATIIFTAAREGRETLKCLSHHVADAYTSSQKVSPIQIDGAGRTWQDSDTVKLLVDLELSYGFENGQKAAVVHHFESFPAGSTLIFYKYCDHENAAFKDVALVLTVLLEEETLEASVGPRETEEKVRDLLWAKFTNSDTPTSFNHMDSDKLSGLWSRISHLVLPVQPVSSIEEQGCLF

| Structure (SMILES) | composite z-score [1] | composite z-score [2] | composite z-score [3] | composite z-score [4] | composite z-score [5] | composite z-score [6] | composite z-score [7] | z-score [8] | composite z-score [9] | composite z-score [10] | composite z-score [11] | z-score [12] | z-score [13] | z-score [14] | composite z-score [15] | z-score [16] | composite z-score [17] | composite z-score [18] | composite z-score [19] | composite z-score [20] |
| --- | --- | --- | --- | --- | --- | --- | --- | --- | --- | --- | --- | --- | --- | --- | --- | --- | --- | --- | --- | --- |
| O=C1OCC=C[C@H]2OC34C=CCN(Cc5ccccc5)C(=O)[C@H]3N(CCCO)C(=O)[C@@H]4[C@@H]12 (stereo not given in full) | 0.646 | -0.815 | 0.0661 | -0.17 | -0.286 | 2.42 | 1.42 | 0.0735 (inactive) | 0.245 | 0.902 | 0.733 | 0.393 (inactive) | -0.885 (inactive) | -0.38 (inactive) | 3.71 | 2.76 (inactive) | 0.694 | 0.319 | 0.288 | -0.0703 |
| CCCC[C@H]1OB(O)C[C@H]2C1=C(COc1ccccc1)C[C@H]1C(=O)N(Cc3ccccc3)C(=O)[C@H]12 | -0.331 | -0.413 | -0.0434 | 0.418 | 0.0238 | 0.117 | 1.07 | 0.132 (inactive) | -0.0344 | 0.0623 | 0.385 | -1.87 (inactive) | -1.54 (inactive) | -1.6 (inactive) | 1.33 | 0.194 (inactive) | -0.121 | 1.51 | 0.862 | -0.0828 |
| COC(=O)[C@@]1(Cc2ccc(F)cc2)[C@H]2c3cc(C(=O)N(C)C)n(CCCNc4ccc(C(F)(F)F)cc4Cl)c3C[C@H]2CN1C(=O)c1ccccc1 | 0.785 | 0.34 | 0.311 | 0.754 | 1.75 | 1.16 | 1.27 | 0.452 (inactive) | 1.55 | -0.114 | 1.41 | 0.406 (inactive) | 1.06 (inactive) | 5.11 (inactive) | 3.36 | -1.3 (inactive) | 0.555 | 0.282 | 1.02 | 0.361 |
| C[N+](C)(C)CCCC[C@@H]1NC(=O)[C@@H]2C[C@H](C(=O)NCCCCCCNC(=O)CS)[C@H](c3cccc(OCCO)c3)N2C1=O | -0.145 | 0.976 | -0.132 | -0.459 | -0.395 | 0.612 | 1.36 | -0.944 (inactive) | -0.713 | -0.0193 | 1.12 | -1.33 (inactive) | -0.333 (inactive) | -0.485 (inactive) | 1.09 | -0.102 (inactive) | -0.21 | 1.84 | -0.0644 | -0.233 |
| COc1ccc([Si](C)(C)[C@@H]2[C@@H](CC(=O)N3Cc4ccccc4C[C@H]3CO)O[C@]3(C(=O)N(Cc4cccc(N5C(=O)COc6ccccc65)c4)c4ccccc43)[C@H]2C)cc1 | -0.562 | 0.608 | -0.1 | 0.41 | 0.244 | 1.57 | 0.725 | -2.29 (inactive) | 0.0559 | -0.451 | 1.49 | -1.38 (inactive) | 0.553 (inactive) | 3.67 (inactive) | 1.25 | 2.33 (inactive) | -0.15 | 0.812 | 1.14 | -0.0981 |
| COC(=O)[C@@]1(Cc2ccc(F)cc2)[C@H]2c3cc(C(=O)N(C)C)n(Cc4ccccn4)c3C[C@H]2CN1C(=O)c1ccccc1 | 0.449 | 0.55 | 0.25 | 0.658 | 1.65 | 1.42 | 1.38 | 3.37 (inactive) | 1.55 | 1.49 | 0.837 | -0.602 (inactive) | -0.306 (inactive) | -0.545 (inactive) | 3.7 | -0.0591 (inactive) | -0.153 | 0.321 | 1.01 | 0.533 |
| Cn1c2c(c3ccccc31)C(=O)C1NC2C=CC1(C)C(=O)OCc1ccccc1 (stereo not given) | 1.03 | 0.979 | -0.176 | -1.31 | -1.15 | 1.06 | 0.467 | -1.52 (inactive) | -0.478 | -0.0645 | 0.417 | -0.566 (inactive) | 0.35 (inactive) | -0.233 (inactive) | 3.1 | -1.01 (inactive) | -0.0097 | -2.04 | -0.258 | -0.264 |
| CN1C(=O)C2C(C1=O)C1C=C(c3ccc(CO)cc3)C2C(C2CC2)N1Cc1sc2ccccc2c1Cl (stereo not given) | 0.0497 | 1.17 | 0.0311 | 1.02 | 1.68 | 1.41 | 0.866 | -2.04 (inactive) | 0.391 | 0.2 | 1.55 | 0.654 (inactive) | -3 (inactive) | 1.42 (inactive) | 3.33 | 0.204 (inactive) | 0.252 | 0.411 | 1.03 | 0.0651 |
| NC(=O)NCC#Cc1ccc2c(c1)[C@]1(C(=O)N2)[C@H](c2ccccc2OCCO)N2[C@H](c3ccccc3)[C@H](c3ccccc3)OC(=O)[C@H]2[C@@H]1C(=O)N1CCCCCCC1 | 3.75 | 1.38 | 0.866 | 0.803 | 1.38 | 1.31 | 1.08 | -1.7 (inactive) | 3.41 | 3.04 | 1.55 | 0.456 (inactive) | -1.36 (inactive) | 1.49 (inactive) | 4.09 | 1.26 (inactive) | 1.79 | 1.8 | 1.11 | 1.21 |
| O=P(NCC1(CC2(c3ccccc3)CO2)CC1)(c1ccccc1)c1ccccc1 (stereo not given) | 0.565 | -0.856 | 0.218 | 0.315 | -0.401 | 1.06 | 0.619 | -1.59 (inactive) | -0.0087 | 0.275 | -0.878 | -0.468 (inactive) | 1.08 (inactive) | 0.236 (inactive) | 3.14 | 0.31 (inactive) | -0.132 | -1.44 | -1.19 | -0.207 |
